From PubChem BioAssay
NOMO-1 viab – STK33 inhibitor candidate reducing NOMO-1 cell viability; inhibition, % (concentration not given with the values); 37,000 compounds, 7.5% hits; NOMO-1 AML viability, CellTiter-Glo luminescence, 72 h; in the data active = inhibition above about 80%
ROS inducer – inducers of reactive oxygen species in cancer cells | 46,000 compounds, 2% hits | U2OS ROS induction, H2DCF-DA fluorescence | ROS induction (% of piperlongumine), % at 10 µM; in the data active = ROS induction above about 79%, passing the limit was not always enough;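 also: 0% = DMSO vehicle median and 100% = reference compound median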
Numbers without * were called inactive. This excerpt belongs to a sample that is enriched for hits.

For C[C@@H]1CN([C@@H](C)CO)C(=O)c2cccc(NC(=O)Nc3ccc4c(c3)OCO4)c2O[C@H]1CN(C)Cc1ccc(Oc2ccccc2)cc1 the results were NOMO-1 viab 95.3* and ROS inducer 40.7.
`Cc1cc(C(=O)Nc2cccc3c2O[C@H](CN(C)Cc2ccc(-c4ccccc4)cc2)[C@@H](C)CN([C@H](C)CO)C3=O)n(C)n1` gave NOMO-1 viab 88.5* and ROS inducer 195.5*.
For Cc1ccc(S(=O)(=O)/C=C/C#N)cc1 the results were NOMO-1 viab 141.8* and ROS inducer 142.7*.
For C[C@H]1CN([C@@H](C)CO)C(=O)c2cccc(NC(=O)Nc3ccccc3)c2O[C@@H]1CN(C)Cc1ccc(Oc2ccccc2)cc1 the results were NOMO-1 viab 60.3 and ROS inducer 25.6.
O=C(NCC(O)CO)[C@]1(CCS(=O)(=O)c2ccccc2)N=C(c2ccc(OCCCO)cc2)O[C@@H]1c1ccccc1 (stereo partly drawn) was read as ROS inducer 24.0.
For C[C@@H]1CN([C@@H](C)CO)C(=O)c2cc(NS(=O)(=O)c3cn(C)cn3)ccc2O[C@H]1CN(C)S(=O)(=O)c1ccccc1 the results were NOMO-1 viab -12.3 and ROS inducer -1.4.
For CCOC(=O)c1c(NC(=O)c2nn(CC)cc2Br)c(C#N)nn1-c1ccccc1 the results were NOMO-1 viab 8.7 and ROS inducer 125.1*.
Screening O=C(O)CCCCCC(=O)N=NC=C1C=CN(O)C=C1 returned ROS inducer 1.7.
`C[C@@H]1CN([C@@H](C)CO)C(=O)c2cc(NC(=O)CCCCCC(=O)Nc3ccccc3N)ccc2O[C@H]1CN(C)CC1CCCCC1` gave ROS inducer -8.5.
`O=C(N/N=C/c1cc(O)ccc1Br)c1ccccn1` gave ROS inducer 6.3.
Screening C[C@H]1CN([C@@H](C)CO)C(=O)c2cc(NC(=O)Nc3ccc4c(c3)OCO4)ccc2O[C@@H]1CN(C)Cc1ccncc1 returned NOMO-1 viab -9.4 and ROS inducer 2.4.
`O=C(ON1C(=O)c2ccccc2C1=O)c1ccco1` gave NOMO-1 viab 115.3* and ROS inducer -3.7.
Screening C[C@@H]1CCCCO[C@H](CN(C)S(=O)(=O)c2ccc(Cl)cc2)[C@@H](C)CN([C@H](C)CO)C(=O)c2cc(NS(=O)(=O)c3ccccc3)ccc2O1 returned NOMO-1 viab 30.7 and ROS inducer 34.5.
For C[C@@H]1CN([C@@H](C)CO)C(=O)c2cccc(NC(=O)Nc3ccccc3)c2O[C@@H]1CN(C)Cc1ccc(Oc2ccccc2)cc1 the results were NOMO-1 viab 62.2 and ROS inducer 86.8*.
`CCOC(=O)c1cn2c3c(ccc(C)c3c1=O)OC(CC)C2` (stereo not drawn) gave ROS inducer 7.2.
Screening Cc1ccccc1OCCn1c(C(C)O)nc2ccccc21 (stereo not drawn) returned NOMO-1 viab 26.6.
Screening C[C@H](CO)N1C[C@H](C)[C@@H](CN(C)S(=O)(=O)c2cccs2)Oc2ccc(NC(=O)CCCN(C)C)cc2C1=O returned NOMO-1 viab 13.0 and ROS inducer -11.7.
Screening C[C@@H]1CN([C@H](C)CO)C(=O)Cc2cc(NS(=O)(=O)c3cccs3)ccc2O[C@H]1CN(C)Cc1ccc(-c2ccccc2)cc1 returned NOMO-1 viab 48.8 and ROS inducer 96.5*.
C[C@@H]1CN([C@@H](C)CO)C(=O)Cc2cc(NC(=O)Cc3cn(C)c4ccccc34)ccc2O[C@@H]1CN(C)Cc1ccc(Cl)c(Cl)c1 was read as NOMO-1 viab 107.3* and ROS inducer 17.6.
For CN1C(c2ccccc2)=Nc2cccc3cccc1c23 the results were ROS inducer 11.9.
For Oc1c(C(Nc2cccnc2)c2ccc(Cl)cc2)ccc2cccnc12 (stereo not drawn) the results were NOMO-1 viab 119.9* and ROS inducer -10.1.
Screening C[C@@H]1CCCCO[C@H](CN(C)Cc2ccc(C(=O)Nc3ccccc3N)cc2)[C@@H](C)CN([C@H](C)CO)C(=O)c2cc(NS(=O)(=O)c3cccs3)ccc2O1 returned NOMO-1 viab 127.2* and ROS inducer 8.1.
Screening Cc1ccc(S(=O)(=O)N(C)C[C@@H]2Oc3ccc(NS(=O)(=O)c4c(C)noc4C)cc3CC(=O)N([C@@H](C)CO)C[C@@H]2C)cc1 returned NOMO-1 viab 9.0 and ROS inducer 5.8.
For O=C(COc1ccc(Cl)cc1Cl)Nc1ncccn1 the results were NOMO-1 viab 9.2.
`Cn1c(SCCC(=O)O)nnc1-c1ccncc1` gave NOMO-1 viab 6.2 and ROS inducer 65.8.
`COc1ccc(CN(C)C[C@@H]2Oc3c(NC(=O)Nc4ccc(F)cc4)cccc3C(=O)N([C@@H](C)CO)C[C@H]2C)cc1` gave NOMO-1 viab 110.3* and ROS inducer 14.4.
C[C@@H]1CCCCO[C@@H](CN(C)C)[C@@H](C)CN([C@H](C)CO)C(=O)c2cc(NC(=O)Nc3ccc(F)cc3)ccc2O1 was read as NOMO-1 viab 9.1 and ROS inducer 5.0.
For CCc1ccc(NS(=O)(=O)c2ccc3c(c2)SC(C)C(=O)N3)cc1 (stereo not drawn) the results were ROS inducer -2.5.
`Cc1cc(OCC(=O)NCc2ccccn2)c(C)cc1Br` gave NOMO-1 viab 23.2 and ROS inducer -14.6.
`Cc1ccc(S(=O)(=O)Nc2ccc3c(c2)C(=O)N([C@H](C)CO)C[C@H](C)[C@H](CN(C)Cc2ccc(-c4ccccc4)cc2)O3)cc1` gave NOMO-1 viab 46.8 and ROS inducer 13.4.
Cc1ccc(S(=O)(=O)N(C)C[C@@H]2Oc3c(NC(=O)c4cnccn4)cccc3C(=O)N([C@H](C)CO)C[C@@H]2C)cc1 was read as NOMO-1 viab 27.0 and ROS inducer 0.3.
C=C(C)C(=O)O[C@H]1[C@H]2C(=C)C(=O)O[C@@H]2C[C@@H](C)[C@@H]2O[C@@H]2C(=O)[C@](C)(O)[C@@H]1OC(C)=O was read as NOMO-1 viab 122.2* and ROS inducer 81.9*.
`CN1CCN(C(=O)CSc2c(-c3ccccc3)c3cc(Cl)ccc3[nH]c2=O)CC1` gave ROS inducer -1.8.
C[C@@H]1CN([C@H](C)CO)C(=O)c2cccc(NC(=O)C3CC3)c2O[C@@H]1CN(C)Cc1ccc(C(F)(F)F)cc1 was read as NOMO-1 viab -1.2 and ROS inducer -14.2.
Screening Cc1ccc(S(=O)(=O)Nc2ccc3c(c2)CC(=O)N([C@@H](C)CO)C[C@H](C)[C@H](CN(C)Cc2ccc(C(F)(F)F)cc2)O3)cc1 returned NOMO-1 viab 111.7* and ROS inducer 9.8.
`C[C@@H]1CN([C@H](C)CO)C(=O)Cc2cc(NC(=O)Nc3ccccc3)ccc2O[C@@H]1CN(C)Cc1ccc(Cl)c(Cl)c1` gave NOMO-1 viab 99.0* and ROS inducer 19.3.
For C[C@@H]1CN([C@@H](C)CO)C(=O)c2cc(NC(=O)CCC(F)(F)F)ccc2O[C@@H]1CN(C)Cc1ccc(-c2ccccc2)cc1 the results were NOMO-1 viab 63.5 and ROS inducer 18.3.
Screening COc1ccc(NC(=O)Nc2cccc3c2O[C@H](CN(C)Cc2ccccc2)[C@@H](C)CN([C@H](C)CO)C3=O)cc1 returned NOMO-1 viab 75.6 and ROS inducer 18.8.
